# Test results from PubChem BioAssay AID1024 (Sanford-Burnham Center for Chemical Genomics, 2008).
# About 1,400 (1.5%) of roughly 96,000 compounds were called active. What follows is part of a selection rich in actives, with near analogues and random picks from the rest. A number with no mark means an inactive call.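 Rule for the calls: active = activation factor of 2 or more for CYP2C9 at a 5 µM dose; inactive = the rest.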
# Molecular target: Cytochrome P450 2C9 (Homo sapiens) (UniProt P11712)
# Experiment: enhancers of cytochrome P450 2C9 turnover – biochemical, luminescence, primary screen (AID 1024);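 note: 0 = sulfaphenazole-blocked wells and 1 = vehicle-only wells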
# Details: recombinant CYP2C9, luciferin-H conversion, at 5 µM, stronger effect = higher value, factor 1 = untreated enzyme, 0 = blocked
# Chain of Cytochrome P450 2C9 (Homo sapiens) (P11712 whole entry, looked up): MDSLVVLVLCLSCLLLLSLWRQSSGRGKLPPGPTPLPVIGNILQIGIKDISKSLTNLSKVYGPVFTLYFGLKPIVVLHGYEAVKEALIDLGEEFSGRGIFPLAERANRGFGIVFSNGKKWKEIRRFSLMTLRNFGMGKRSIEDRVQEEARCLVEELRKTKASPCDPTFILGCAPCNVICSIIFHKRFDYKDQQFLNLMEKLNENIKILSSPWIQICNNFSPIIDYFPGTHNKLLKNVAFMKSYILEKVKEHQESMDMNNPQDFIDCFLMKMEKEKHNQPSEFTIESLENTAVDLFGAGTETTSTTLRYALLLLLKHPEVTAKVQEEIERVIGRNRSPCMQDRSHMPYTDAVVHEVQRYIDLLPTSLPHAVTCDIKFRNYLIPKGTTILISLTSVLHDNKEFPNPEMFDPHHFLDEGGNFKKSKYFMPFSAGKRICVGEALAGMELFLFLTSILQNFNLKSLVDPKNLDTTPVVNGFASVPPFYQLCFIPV
row,SMILES,activation factor
1,CCOc1ccccc1Nc1nnc(SCC(=O)Nc2cc(C)on2)s1,0.9
2,COc1ccccc1NC(=O)c1ccc(C)s1,3.5 (active)
3,C=CCNC(=O)c1cc(-c2ccccc2O)on1,1.5
4,CO/N=C/c1ccc(N2CCN(C(=O)c3cccc(Cl)c3)CC2)c([N+](=O)[O-])c1,0.9
5,C=CCNC(=O)c1sc(SC)cc1-c1ccc(Cl)cc1,0.4
6,COc1ccc(NC(=O)Nc2ccc3nsnc3c2)cc1,0.8
7,COC(=O)c1sccc1NC(=O)c1csc2c1CCCC2,0.9
8,COc1cc(-c2nc(-c3ccncc3)no2)cc(OC)c1OC,0.2
9,COc1ccc(S(=O)(=O)N2CCCC2)c(C)c1C,2.5 (active)
10,O=S(=O)(NCCOc1cccc2cccnc12)c1ccc(F)cc1,3.3 (active)
11,O=C(NC1CCCCC1)C1CC(=O)N(CCc2ccccc2)C1 (stereo not given),1
12,Cc1cc(C(=O)CSc2nc(N)cc(=O)[nH]2)c(C)n1CCc1ccc(Cl)cc1,0.9
13,CC(C)(C)NC(=O)NC(=O)COC(=O)CCC1CCCCC1,0.9
14,COc1ccccc1C(=O)C(O)c1ccccc1OC (stereo not given),1
15,COc1ccc(Cl)cc1C(=O)NCC#N,1.8
16,COc1ccc(Cl)cc1NC(=O)c1oc(C)nc1C,2.7 (active)
17,Cc1ccc(S(=O)(=O)N2CCCC2C(=O)NCc2ccco2)cc1 (stereo not given),1.5
18,Cc1nn(-c2ccccc2)c(Cl)c1C(=O)Nc1ccccc1,1.5
19,COC(=O)c1ccc(NC(=O)c2ccco2)cc1,0.8
20,CC1CCN(C(NC(=O)c2ccco2)C(=O)c2ccccc2)CC1 (stereo not given),0.3
21,CCn1cc(C(=O)N/N=C(/C)c2ccc(F)cc2)c(=O)c2cc(F)c(N3CCCC3)cc21,0.9
22,CN1C2CCC1/C(=C\c1ccccc1Cl)C(=O)/C2=C\c1ccccc1Cl,1.8
23,O=C(NCCc1ccccn1)c1cc(C(=O)C2CCCCC2)c[nH]1,0.9
24,COc1ccccc1C(=O)Oc1ccc(N2C(=O)CCC2=O)cc1,2.1 (active)
25,CSc1ccccc1NC(=O)c1cc(C2CC2)on1,2.4 (active)

row,SMILES,activation factor
1,Cc1cc2cc3c(cc2nc1SCC(=O)Nc1c(C)cccc1C)CCC3,0.4
2,Cc1nc2cc(NC(=O)CSc3nc4c(C)cccc4cc3C#N)ccc2s1,0.7
3,COc1ccccc1CNS(=O)(=O)c1ccc(C)cc1,2.6 (active)
4,O=[N+]([O-])c1ccc(NCCCN2CCOCC2)c(Cl)c1,0.9
5,COc1ccc(OC)c(/C=N/NC(=O)CSc2nnc(C)n2-c2ccccc2)c1,0.8
6,COCc1cc(C)nc2sc3c(=O)n(-c4cccc5ccccc45)nnc3c12,0.7
7,CC(C)CC(=O)Nc1cc(C(F)(F)F)ccc1N1CCOCC1,0.9
8,Cc1cccc(C)c1NC(=O)c1ccc(CN2CCc3ccccc3C2)cc1,1.1
9,COc1ccc(NC(=O)CN2CCN(S(=O)(=O)c3ccc(F)cc3)CC2)cc1Cl,0.8
10,C=CCOC(=O)C1=C(C)NC(C)=C(C(=O)OCC=C)C1c1cccs1,0
11,N#Cc1ccc(-c2ccc(Cl)cc2)nc1Oc1ccc(F)cc1,0.9
12,c1ccc(COc2ccccc2CNCc2cccnc2)cc1,1.1
13,CC(C)C(C)NC(=O)COc1ncnc2ccccc12 (stereo not given),0.9
14,COc1ccccc1N1CCN(C(=O)CSc2nnc(-c3ccoc3C)o2)CC1,0.7
15,CCN(CC)C(=O)CSc1nnc(-c2cccc(OC)c2)o1,1.6
16,CNS(=O)(=O)c1cnccc1N1CCN(c2cccc(C)c2)CC1,0.4
17,C=CCc1cccc2cc(C(=O)N3CCN(C(=O)OCC)CC3)c(=O)oc12,2.1 (active)
18,Cn1c(=O)c2c(nc(N3CCCCCC3)n2CC(=O)c2ccc(Br)cc2)n(C)c1=O,0.8
19,Cc1c(Nc2nc3ccccc3nc2NS(=O)(=O)c2cccs2)c(=O)n(-c2ccccc2)n1C,0.5
20,COc1cc(/C=N\NC(=O)CNC(=O)c2cccc([N+](=O)[O-])c2)ccc1O,1.1
21,CCOC(=O)n1c(SCC(=O)N(CC)CC)nc2ccccc21,0.7
22,COc1cccc(NC(=O)c2ccccc2SC)c1,1
23,COc1ccccc1NC(=O)COc1ccc(C(=O)OCC(=O)N(C(C)C)C(C)C)cc1OC,0.6
24,CSc1nc(-c2ccco2)nn1C(=O)CCc1ccccc1,1.1
25,COc1cccc(C(=O)NNC(=O)c2ccccc2Br)c1,2.8 (active)

row,SMILES,activation factor
1,O=S(=O)(c1cccs1)N1CCN(Cc2ccccc2)CC1,0.3
2,O=C(CN1CCN(S(=O)(=O)c2ccc(Cl)s2)CC1)NCc1ccc(Cl)cc1,0.4
3,Cc1cc(C)c2c3c(sc2n1)C(c1ccccc1)C(C#N)=C(N)O3 (stereo not given),0.9
4,CCN(CC)Cc1csc2ccc(Br)cc12,1.1
5,CCCC(=O)Nc1nc2ccc(NC(=O)c3cccnc3)cc2s1,0.7
6,O=C(CN1CCOCC1)Nc1cc(Cl)ccc1Cl,2.4 (active)
7,CCCOc1ccccc1C(=O)NCCCC(=O)O,1.1
8,Cc1ccc2nc(/C(C#N)=C\c3ccc(OC(=O)c4cccs4)cc3)[nH]c2c1,0.2
9,O=C(c1ccc2c(c1)OCCO2)C1CCN(S(=O)(=O)c2cccc(F)c2)CC1,1.2
10,Cc1ccc(OC(=O)c2ccccc2C(=O)OCC(F)(F)C(F)F)cc1,0.2
11,COc1ccc(C)cc1N(C)C(=O)c1coc(=O)c2ccccc12,0.7
12,COc1ccc(CCNC(=O)COC(=O)c2ccc[nH]c2=O)cc1,0.8
13,COc1cccc(C(=O)c2cc3ccc(O)cc3oc2=O)c1,0.1
14,CCC(C)NC(=O)c1cc(Cl)ccc1OC (stereo not given),2.7 (active)
15,CCOc1ccc(S(=O)(=O)N2CCCCCC2)c2ccccc12,1.5
16,COC(=O)c1c(C)c(C)nc(N)c1C#N,1.1
17,O=C1c2ccccc2C(=O)N1Cc1cc(-c2ccccc2Cl)no1,2.3 (active)
18,COc1cc(C(=S)N2CCOCC2)cc(OC)c1OC(=O)c1cc([N+](=O)[O-])c(C)c([N+](=O)[O-])c1,0.9
19,O=C(NCc1ccc2c(c1)OCO2)C1CCCN(S(=O)(=O)c2cccs2)C1 (stereo not given),0.1
20,Cc1cccc(-n2cnc(C(=O)Nc3cccnc3)c2)n1,0.1
21,O=C(Nc1nccs1)C1CCCN1S(=O)(=O)c1cccc2cccnc12 (stereo not given),0.5
22,O=C(NCc1cccs1)C1CCN(S(=O)(=O)c2ccc3c(c2)OCCO3)CC1,2.7 (active)
23,Cc1ccc(CNC(=O)C2CC(c3ccccc3[N+](=O)[O-])=NO2)o1 (stereo not given),1.2
24,CCOc1ccccc1NC(=O)CCN1CCN(S(=O)(=O)c2ccc(OC)cc2)CC1,0.6
25,CCN(c1ccccc1)S(=O)(=O)c1cccc(C(=O)O)c1,0.7

row,SMILES,activation factor
1,O=C(CNC(=O)OCc1ccccc1)Oc1cc2oc(=O)cc(-c3ccccc3)c2cc1Cl,0.2
2,Cc1cc(C)nc(NC(=O)C(C)N2C(=O)c3ccccc3C2=O)n1 (stereo not given),1.2
3,CCOc1ccccc1NC(=O)Nc1cc(OC)ccc1OC,1
4,Cc1nnsc1S(=O)(=O)Cc1ccccc1Cl,1
5,COC(=O)C(C)N(C#N)c1nc(C)nc(C)n1 (stereo not given),2.4 (active)
6,COc1ccc2oc(=O)c(C(=O)O)cc2c1,1.1
7,Cc1ccn(C(CC(=O)c2ccc(Br)cc2)C(=O)O)n1 (stereo not given),2.1 (active)
8,Cc1ccc(S(=O)(=O)N(C)CC(=O)N2CCc3ccccc32)cc1,2.3 (active)
9,COc1ccccc1-c1nnc(SCC(=O)Nc2ccccc2)o1,1.6
10,COc1ccc(S(=O)(=O)N2CCCCC2)cc1Br,2.1 (active)
11,O=C(Cc1ccc(F)cc1)NC1CCCC1,1.4
12,COc1ccc(Cl)cc1S(=O)(=O)N1CCN(CC(=O)C(C)(C)C)CC1,2.4 (active)
13,CCOC(=O)C1(S(=O)(=O)c2ccc(Cl)cc2)CCN(Cc2ccccc2)CC1,0.8
14,Cc1cc(NC(=O)Cn2nc(C(F)(F)F)c3c2CCCC3)no1,0.9
15,COc1ccc(-c2csc3nc(-c4ccccc4F)oc(=O)c23)cc1OC,1
16,COC(=O)c1cc(Cl)c(NC(=O)c2ccco2)cc1OC,2.4 (active)
17,COc1ccccc1C(=O)Nc1ccc(NC(=O)c2ccco2)c(C)c1,2.8 (active)
18,CC(=O)Nc1ccc(S(=O)(=O)N2CCCC2C(=O)O)cc1 (stereo not given),1.1
19,O=C(Nc1ccc2c(c1)OCO2)C1CC(c2c(F)cccc2Cl)=NO1 (stereo not given),2.6 (active)
20,Cc1cccc(NC(=O)C2CCN(S(=O)(=O)c3cccc4cccnc34)CC2)c1,2.8 (active)
21,Cc1c(Nc2cc(N3CCCC(C)C3)c3nonc3c2[N+](=O)[O-])c(=O)n(-c2ccccc2)n1C (stereo not given),0.6
22,CCCn1c(C(Cc2ccccc2)NC(=O)COC)nc2ccccc21 (stereo not given),0.3
23,CC(=O)Cc1nsc(NC(=O)c2csc3c2CCCC3)n1,0.7
24,Cc1c(CCO)c(=O)[nH]n1C(=O)c1c(F)cccc1F,1
25,O=C(Oc1ccccc1)Oc1ccc2c(c1)oc(=O)c1ccccc12,1.6
